From the supplement of paper PMC12494721
Where a name gives a salt, the structure may show the parent alone.

Each compound was assayed on Escherichia coli IAI1 (assay: growth (OD595) fold change vs plate DMSO controls (fold change (ratio)); higher = more growth). Settings: incubation time: 27 h, anaerobic, 37 °C.
In short: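 The measure reported is growth, taken as fold change against the median of DMSO controls on the same plate. Anaerobic mGAM cultures in 96-well plates (27 h, 37 °C) were read at 595 nm, blank-subtracted, corrected for compound background using 20 µM compound solutions in water, and multiplied by a calibration factor of 5 to give OD. Any fold change above 1.5 became NA, and 2 biological replicates were averaged.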

`CC(=O)[C@H]1CC[C@H]2[C@@H]3CC=C4C[C@@H](O)CC[C@]4(C)[C@H]3CC[C@]12C` [Pregnenolone] (20 µM) was tested. Which growth did it give?
Its growth is 1.07.

For `CC(C(=O)O)c1ccc(N2Cc3ccccc3C2=O)cc1` (stereo not given) [Indoprofen] (20 µM), which growth is on record?
The growth was 0.99.

With `Cc1cc(O)c(C(=O)N[C@@H](C(=O)N[C@@H]2C(=O)N3C(C(=O)O)=C(CSc4nnnn4C)CS[C@H]23)c2ccc(O)cc2)cn1` [Cefpiramide] (20 µM) as the compound, how does the growth read?
The growth was 0.0131.

For `CC(C)=CCC1C(=O)N(c2ccccc2)N(c2ccccc2)C1=O` [Feprazone] (20 µM), which growth is on record?
Its growth is 0.999.

Which growth does the source give for `COC(=O)C1=C(C)NC(C)=C(C(=O)OCCN(C)Cc2ccccc2)C1c1cccc([N+](=O)[O-])c1` (stereo not given) [Nicardipine hydrochloride] (20 µM) here?
Its growth is 0.934.

Which growth does the source give for `COCCOC(=O)C1=C(C)NC(C)=C(C(=O)OC(C)C)C1c1cccc([N+](=O)[O-])c1` (stereo not given) [Nimodipine] (20 µM) here?
Its growth is 0.814.

For `NS(=O)(=O)c1cc2c(cc1Cl)N=CNS2(=O)=O` [Chlorothiazide] (20 µM), which growth is on record?
The growth was 1.06.

For `CC(Oc1ccccc1)C(=O)N[C@@H]1C(=O)N2[C@@H]1SC(C)(C)[C@@H]2C(=O)O` (stereo not given in full) [Phenethicillin potassium salt] (20 µM), which growth is on record?
Its growth is 1.05.

For `Cc1ccc(N(CC2=NCCN2)c2cccc(O)c2)cc1` [Phentolamine hydrochloride] (20 µM), which growth is on record?
The growth was 1.

For `CC1(C)O[C@@H]2C[C@H]3[C@@H]4C[C@H](F)C5=CC(=O)CC[C@]5(C)[C@H]4[C@@H](O)C[C@]3(C)[C@]2(C(=O)CO)O1` [Flurandrenolide] (20 µM), which growth is on record?
Its growth is 1.15.
